Results published in PubChem BioAssay (EPA / NIEHS).
Records with an inconclusive call do not appear. Activity calls are given as the source filed them. How the source made its calls, unless noted: active means hit-call score of the fitted dose curve at least 0.9, where 1 is the maximum; inactive means score below 0.9.

Experiments:
[1] = target: Retinoic acid receptor RXR-alpha (Homo sapiens) (UniProt P19793); assay: ATG_RXRa_TRANS: Attagene TRANS-FACTORIAL HepG2 Assay for human Retinoid X Receptor alpha (RXRa) (AID 2283012; active means hit-call score of the fitted dose curve at least 0.9, where 1 is the maximum)
Chain of Retinoic acid receptor RXR-alpha (Homo sapiens) (P19793 whole entry, looked up, the tested form may be a part): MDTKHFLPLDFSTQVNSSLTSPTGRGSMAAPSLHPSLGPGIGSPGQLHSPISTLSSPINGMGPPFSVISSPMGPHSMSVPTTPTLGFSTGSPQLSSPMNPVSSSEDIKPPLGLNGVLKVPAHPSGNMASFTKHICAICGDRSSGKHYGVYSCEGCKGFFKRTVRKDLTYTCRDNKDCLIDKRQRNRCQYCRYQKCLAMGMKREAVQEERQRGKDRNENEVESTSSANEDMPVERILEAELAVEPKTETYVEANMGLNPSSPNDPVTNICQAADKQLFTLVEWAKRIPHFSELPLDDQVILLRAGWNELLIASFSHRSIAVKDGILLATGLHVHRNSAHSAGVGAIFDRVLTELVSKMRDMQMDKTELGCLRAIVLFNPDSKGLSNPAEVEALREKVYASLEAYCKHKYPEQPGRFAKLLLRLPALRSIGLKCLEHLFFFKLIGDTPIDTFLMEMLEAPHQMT
Procedure, shortened: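 HepG2 cells transiently transfected with multiplexed GAL4-UAS reporter units and chimeric NR-GAL4 fusions, dosed 24 h. Reporter mRNA measured by RT-PCR, FAM labelling, HpaI digestion and capillary electrophoresis; gain-of-signal fitted relative to DMSO baseline.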

[2] = target: human Retinoid X Receptor beta (RXRb), RXRB (gene 6257) (UniProt P28702); assay: ATG_RXRb_TRANS: Attagene TRANS-FACTORIAL HepG2 Assay for human Retinoid X Receptor beta (RXRb) (AID 2283013; active means hit-call score of the fitted dose curve at least 0.9, where 1 is the maximum)
Chain of human Retinoid X Receptor beta (RXRb), RXRB (gene 6257) (P28702 whole entry, looked up, the tested form may be a part): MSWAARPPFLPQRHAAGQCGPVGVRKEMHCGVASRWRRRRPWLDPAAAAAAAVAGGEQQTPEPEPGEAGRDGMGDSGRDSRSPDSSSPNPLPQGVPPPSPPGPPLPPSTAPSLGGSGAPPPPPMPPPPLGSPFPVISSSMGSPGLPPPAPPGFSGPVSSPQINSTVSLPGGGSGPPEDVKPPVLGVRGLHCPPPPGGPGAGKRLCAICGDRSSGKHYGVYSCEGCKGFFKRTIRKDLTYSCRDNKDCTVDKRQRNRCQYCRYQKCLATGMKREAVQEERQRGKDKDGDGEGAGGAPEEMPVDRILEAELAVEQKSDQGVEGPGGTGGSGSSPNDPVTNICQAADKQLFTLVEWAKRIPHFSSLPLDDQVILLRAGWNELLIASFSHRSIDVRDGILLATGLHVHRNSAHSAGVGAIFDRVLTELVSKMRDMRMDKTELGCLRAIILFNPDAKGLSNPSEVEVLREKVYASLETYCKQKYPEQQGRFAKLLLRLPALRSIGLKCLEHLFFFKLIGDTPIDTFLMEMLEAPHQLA
Procedure, shortened: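 HepG2 cells transiently transfected with multiplexed reporter units driven by GAL4-UAS and exogenous chimeric NR-Gal4 proteins; treated 24 h. Reporter mRNA measured by RT-PCR, 6-FAM labelling and capillary electrophoresis; gain-of-signal fitted versus DMSO baseline.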

[3] = target: human Thyroid Receptor alpha (THRa1), THRA (gene 7067) (UniProt P10827); assay: ATG_THRa1_TRANS: Attagene TRANS-FACTORIAL HepG2 Assay for human Thyroid Receptor alpha (THRa1) (AID 2283014; active means hit-call score of the fitted dose curve at least 0.9, where 1 is the maximum)
Chain of human Thyroid Receptor alpha (THRa1), THRA (gene 7067) (P10827 whole entry, looked up, the tested form may be a part): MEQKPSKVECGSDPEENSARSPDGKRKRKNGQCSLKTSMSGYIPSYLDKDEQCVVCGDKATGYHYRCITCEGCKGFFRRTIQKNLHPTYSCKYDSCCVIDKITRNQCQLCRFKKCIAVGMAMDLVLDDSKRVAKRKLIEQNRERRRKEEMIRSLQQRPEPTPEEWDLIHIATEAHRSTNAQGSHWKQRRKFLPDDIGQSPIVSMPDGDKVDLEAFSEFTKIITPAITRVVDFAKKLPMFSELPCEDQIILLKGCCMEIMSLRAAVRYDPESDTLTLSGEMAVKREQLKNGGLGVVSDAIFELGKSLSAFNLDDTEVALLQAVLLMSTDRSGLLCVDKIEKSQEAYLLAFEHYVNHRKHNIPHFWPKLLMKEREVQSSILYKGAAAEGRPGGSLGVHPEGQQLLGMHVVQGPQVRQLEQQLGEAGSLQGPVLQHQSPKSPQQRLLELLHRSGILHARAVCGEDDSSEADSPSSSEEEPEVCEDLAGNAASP
Procedure, shortened: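 First, HepG2 cells receive multiple GAL4-UAS reporter units and the chimeric receptor. They are then dosed for 24 h, after which RNA is reverse-transcribed, amplified, labelled, HpaI-cut and sized by capillary electrophoresis; gain relative to DMSO is scored.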

[4] = read-out: E-selectin (Homo sapiens) (UniProt P16581); assay: BSK_3C_Eselectin: BioMAP Diversity Plus: 3C Assay for Eselectin Biomarker Activity (AID 2283015); details: primary human endothelial cells (HUVEC); actives raise or lower the signal
Procedure, shortened: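 Human vascular endothelium from umbilical vein is exposed to test chemicals for 24 h. E-selectin levels are read by ELISA and compared with DMSO controls.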

[5] = read-out: Interleukin-1 alpha (IL1a), IL1A (gene 3552); assay: BSK_BE3C_IL1a: BioMAP Diversity Plus: BE3C Assay for Interleukin-1 alpha (IL1a) Biomarker Activity (AID 2283016); details: primary human bronchial epithelial cells; actives raise or lower the signal
Procedure, shortened: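 Human primary bronchial epithelial cells (BE3C system) were dosed with compound and IL-1a measured by ELISA 24 h later. Activity was fitted bidirectionally against DMSO baseline; cytotoxicity was tracked in parallel cultures by SRB total-protein staining.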

[6] = read-out: Monocyte Chemoattractant Protein-1 (MCP1), CCL2 (gene 6347); assay: BSK_3C_MCP1: BioMAP Diversity Plus: 3C Assay for Monocyte Chemoattractant Protein-1 (MCP1) Biomarker Activity (AID 2283017); details: primary human endothelial cells (HUVEC); actives raise or lower the signal
Procedure, shortened: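 Endothelial cells from human umbilical vein are dosed with chemical, cultured 24 h, then assayed for MCP-1 by ELISA; both increases and decreases are modelled against DMSO controls.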

[7] = read-out: Monocyte Chemoattractant Protein-1 (MCP1), CCL2 (gene 6347); assay: BSK_4H_MCP1: BioMAP Diversity Plus: 4H Assay for Monocyte Chemoattractant Protein-1 (MCP1) Biomarker Activity (AID 2283018); details: primary human endothelial cells (HUVEC); actives raise or lower the signal
Procedure, shortened: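 Human umbilical vein endothelial cells (4H system) dosed with chemical; MCP-1 measured by ELISA 24 h after dosing. Bidirectional curve fitting against DMSO negative control as baseline; parallel SRB total-protein staining tracks overt cytotoxicity.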

[8] = read-out: Interleukin-8 (IL8), CXCL8 (gene 3576); assay: BSK_3C_IL8: BioMAP Diversity Plus: 3C Assay for Interleukin-8 (IL8) Biomarker Activity (AID 2283020); details: primary human endothelial cells (HUVEC); actives raise or lower the signal
Procedure, shortened: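 Primary human umbilical vein endothelial cells (3C system) were exposed to test chemical for 24 h, then IL-8 was quantified by ELISA. Responses were fitted bidirectionally against DMSO vehicle as baseline.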

[9] = read-out: Monokine induced gamma interferon (MIG), CXCL9 (gene 4283); assay: BSK_3C_MIG: BioMAP Diversity Plus: 3C Assay for Monokine induced gamma interferon (MIG) Biomarker Activity (AID 2283021); details: primary human endothelial cells (HUVEC); actives raise or lower the signal;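 on AC50: MIG protein level measured by immunoassay in the treated endothelial cultures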
Procedure, shortened: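 Primary human umbilical vein endothelial cells in the 3C system were exposed to chemical for 24 h, after which MIG was quantified by ELISA. Activity was fitted bidirectionally against DMSO as negative control and baseline.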

[10] = BSK_3C_SRB: Viability Assessment in the BioMAP Diversity Plus: 3C Assay (AID 2283023); details: primary human endothelial cells (HUVEC);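 further: fitted both ways against DMSO so a hit may be signal rise or drop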
Procedure, shortened: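 Cells were dosed with chemical, cultured 24 h, fixed with 10% TCA, stained with 0.1% SRB and read at 560 nm. Human umbilical vein endothelium was used; DMSO served as negative control and baseline.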

[11] = read-out: Matrix Metallopeptidase 1 (MMP1), MMP1 (gene 4312); assay: BSK_BE3C_MMP1: BioMAP Diversity Plus: BE3C Assay for Matrix Metallopeptidase 1 (MMP1) Biomarker Activity (AID 2283024); details: primary human bronchial epithelial cells; actives raise or lower the signal
Procedure, shortened: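 Primary human bronchial epithelial cells were dosed with test chemicals, and MMP1 levels were measured by ELISA 24 h later. Data were fitted bidirectionally against DMSO as the negative control and activity baseline.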

[12] = BSK_3C_Vis: BioMAP Diversity Plus: 3C Assay for Morphology Visualization (AID 2283025); details: primary human endothelial cells (HUVEC);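 further: fitted both ways so gain or loss versus DMSO counts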
Procedure, shortened: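 Human umbilical vein endothelial cells in the 3C system were imaged by light microscopy 24 h after chemical dosing to record cell morphology. Activity was fitted bidirectionally against DMSO as negative control and baseline; the endpoint serves as a background control.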

[13] = read-out: Pselectin, SELP (gene 6403); assay: BSK_4H_Pselectin: BioMAP Diversity Plus: 4H Assay for Pselectin Biomarker Activity (AID 2283026); details: primary human endothelial cells (HUVEC); actives raise or lower the signal
Procedure, shortened: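 Primary human umbilical vein endothelial cells were exposed to test chemical for 24 h, then cell-surface P-selectin was quantified by ELISA. Activity was fitted bidirectionally against DMSO as negative control and baseline.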

[14] = BSK_4H_SRB: Viability Assessment in the BioMAP Diversity Plus: 4H Assay (AID 2283027); details: primary human endothelial cells (HUVEC);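 further: cells exposed to compound for 24 h before staining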;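 on AC50: curves fitted both ways versus DMSO so AC50 may be loss or gain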
Procedure, shortened: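 Human umbilical vein endothelial cells, 24 h after chemical dosing; total protein measured by 0.1% sulforhodamine B staining after 10% TCA fixation, read at 560 nm. Bidirectional fitting against DMSO.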

[15] = BSK_BE3C_SRB: Viability Assessment in the BioMAP Diversity Plus: BE3C Assay (AID 2283028); details: primary human bronchial epithelial cells;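 on AC50: fitted both ways so AC50 may mark signal gain or loss versus DMSO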
Procedure, shortened: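 Overt cytotoxicity was assessed as total protein in confluent human primary bronchial epithelial cultures 24 h after chemical addition, using 0.1% sulforhodamine B staining read at 560 nm.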

[16] = read-out: Thrombomodulin, THBD (gene 7056); assay: BSK_3C_Thrombomodulin: BioMAP Diversity Plus: 3C Assay for Thrombomodulin Biomarker Activity (AID 2283029); details: primary human endothelial cells (HUVEC); actives raise or lower the signal
Procedure, shortened: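 Primary human umbilical vein endothelial cells (3C system) were exposed to chemical for 24 h, then thrombomodulin levels were measured by ELISA. Activity was fitted bidirectionally against the DMSO negative control as baseline.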

[17] = target: human RAR-related Orphan Receptor gamma (RORg), RORC (gene 6097) (UniProt P51449); assay: ATG_RORg_TRANS: Attagene TRANS-FACTORIAL HepG2 Assay for human RAR-related Orphan Receptor gamma (RORg) (AID 2283011; active means hit-call score of the fitted dose curve at least 0.9, where 1 is the maximum)
Chain of human RAR-related Orphan Receptor gamma (RORg), RORC (gene 6097) (P51449 whole entry, looked up, the tested form may be a part): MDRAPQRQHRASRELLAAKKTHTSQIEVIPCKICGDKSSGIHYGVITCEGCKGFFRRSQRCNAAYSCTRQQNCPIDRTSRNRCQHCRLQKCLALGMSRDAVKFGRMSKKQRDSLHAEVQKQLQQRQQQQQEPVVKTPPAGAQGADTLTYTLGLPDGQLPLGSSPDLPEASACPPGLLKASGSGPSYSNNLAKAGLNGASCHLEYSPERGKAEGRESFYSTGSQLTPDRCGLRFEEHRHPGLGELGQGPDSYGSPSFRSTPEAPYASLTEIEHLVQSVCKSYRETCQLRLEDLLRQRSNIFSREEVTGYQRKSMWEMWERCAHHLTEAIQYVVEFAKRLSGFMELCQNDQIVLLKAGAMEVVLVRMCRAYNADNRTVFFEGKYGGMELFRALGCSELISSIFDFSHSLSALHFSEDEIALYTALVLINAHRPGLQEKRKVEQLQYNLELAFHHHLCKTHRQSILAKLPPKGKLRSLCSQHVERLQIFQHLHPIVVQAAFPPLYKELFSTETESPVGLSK
Procedure, shortened: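 Activity is scored as increase in GAL4-UAS reporter mRNA over DMSO, detected by fluorescent RT-PCR and capillary electrophoresis in HepG2 cells transiently expressing a RORg-Gal4 chimera, 24 h after dosing.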

[18] = read-out: Human Leukocyte Antigen - DR isotype (HLADR), HLA-DRA (gene 3122); assay: BSK_3C_HLADR: BioMAP Diversity Plus: 3C Assay for Human Leukocyte Antigen - DR isotype (HLADR) Biomarker Activity (AID 2283019); details: primary human endothelial cells (HUVEC); actives raise or lower the signal
Procedure, shortened: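 Endothelial cells from human umbilical vein are treated with test chemical; after 24 h, HLA-DR levels are measured by ELISA. Data are fitted in both directions using DMSO as the baseline.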

[19] = target: human Vitamin D Receptor (VDR), VDR (gene 7421) (UniProt P11473); assay: ATG_VDR_TRANS: Attagene TRANS-FACTORIAL HepG2 Assay for human Vitamin D Receptor (VDR) (AID 2283022; active means hit-call score of the fitted dose curve at least 0.9, where 1 is the maximum)
Chain of human Vitamin D Receptor (VDR), VDR (gene 7421) (P11473 whole entry, looked up, the tested form may be a part): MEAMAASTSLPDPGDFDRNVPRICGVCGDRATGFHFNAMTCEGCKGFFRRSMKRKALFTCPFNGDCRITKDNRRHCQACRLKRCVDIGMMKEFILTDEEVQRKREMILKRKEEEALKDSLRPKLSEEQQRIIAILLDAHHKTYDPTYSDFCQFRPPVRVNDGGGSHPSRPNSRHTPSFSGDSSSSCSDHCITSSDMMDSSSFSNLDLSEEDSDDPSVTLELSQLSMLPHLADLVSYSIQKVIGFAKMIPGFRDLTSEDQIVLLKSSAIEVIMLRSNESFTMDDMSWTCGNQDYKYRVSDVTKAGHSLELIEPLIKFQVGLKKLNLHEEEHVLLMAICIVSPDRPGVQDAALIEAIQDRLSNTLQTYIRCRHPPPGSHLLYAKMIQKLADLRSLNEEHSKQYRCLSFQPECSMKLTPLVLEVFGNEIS
Procedure, shortened: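 Fluorescence of labelled reporter cDNA fragments, resolved by capillary electrophoresis, gives mRNA induction after 24 h treatment of HepG2 cells carrying transfected Gal4-fusion reporter units. Activity is fitted in the positive direction with DMSO as baseline.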

Measured: AC50

Chain of E-selectin (Homo sapiens) (P16581 whole entry, looked up): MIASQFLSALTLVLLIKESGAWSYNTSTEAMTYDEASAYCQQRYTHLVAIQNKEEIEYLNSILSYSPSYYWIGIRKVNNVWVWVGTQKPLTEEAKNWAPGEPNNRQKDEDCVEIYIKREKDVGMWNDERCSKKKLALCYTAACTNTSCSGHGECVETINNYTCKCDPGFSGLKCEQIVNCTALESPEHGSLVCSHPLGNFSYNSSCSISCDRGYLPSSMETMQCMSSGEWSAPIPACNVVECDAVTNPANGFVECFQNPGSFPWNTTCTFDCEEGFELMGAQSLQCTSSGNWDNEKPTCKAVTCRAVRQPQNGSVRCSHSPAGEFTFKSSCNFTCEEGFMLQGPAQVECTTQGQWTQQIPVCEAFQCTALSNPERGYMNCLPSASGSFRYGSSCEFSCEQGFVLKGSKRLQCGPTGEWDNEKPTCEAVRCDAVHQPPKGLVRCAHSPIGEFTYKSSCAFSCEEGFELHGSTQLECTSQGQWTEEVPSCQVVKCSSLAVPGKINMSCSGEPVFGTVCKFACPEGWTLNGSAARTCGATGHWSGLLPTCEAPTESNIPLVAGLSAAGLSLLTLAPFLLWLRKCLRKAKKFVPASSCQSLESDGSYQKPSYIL

CC(C)N(C(=O)SCC(Cl)=C(Cl)Cl)C(C)C
active: [4] 30.7 µM | [6] 31.1 µM | [7] 32.2 µM | [8] 30.2 µM | [9] 38.3 µM | [10] 29.8 µM | [12] 37.2 µM | [13] 31.5 µM | [14] 33.4 µM
inactive: [1] | [2] | [3] | [5] | [11] | [15] | [16]

CCOC(=O)CC(SP(=O)(OC)OC)C(=O)OCC (centres undefined)
not listed: [17] | [18] | [19]
inactive: all other assays above

CCC(=O)Nc1ccc(Cl)c(Cl)c1
active: [12] 9.8 µM
not listed: [3] | [18] | [19]
inactive: all other assays above

CC1(C(=O)Nc2ccc(O)c(Cl)c2Cl)CCCCC1
active: [15] 17.8 µM
not listed: [2] | [3]
inactive: all other assays above

CCOP(=S)(OCC)Oc1cc(C)nc(C(C)C)n1
not listed: [17] | [19]
inactive: all other assays above

CCCCSP(=O)(SCCCC)SCCCC
active: [4] 28.1 µM | [6] 26 µM | [7] 16.7 µM | [8] 31.9 µM | [10] 27.9 µM | [12] 13.7 µM | [14] 20 µM | [15] 14.7 µM | [16] 5.35 µM
inactive: [1] | [2] | [5] | [9] | [19] | [11] | [13]

CNc1cnn(-c2cccc(C(F)(F)F)c2)c(=O)c1Cl
active: [18] 3.97 µM
not listed: [1] | [19]
inactive: all other assays above

CCc1cnc(C2=NC(C)(C(C)C)C(=O)N2)c(C(=O)O)c1 (centres undefined)
not listed: [1] | [2] | [3]
inactive: all other assays above

CCc1cccc(C)c1N(C(=O)CCl)C(C)COC (centres undefined)
active: [12] 39 µM | [13] 13.6 µM
not listed: [1] | [3] | [17]
inactive: all other assays above

N#CSCSC#N
active: [4] 10.9 µM | [6] 8.34 µM | [7] 7.62 µM | [8] 11.7 µM | [9] 10.8 µM | [10] 4.78 µM | [12] 5.45 µM | [13] 5.1 µM | [14] 10.2 µM | [16] 13.5 µM
inactive: [1] | [3] | [5] | [11] | [15]

CCCCN(CC)c1c([N+](=O)[O-])cc(C(F)(F)F)cc1[N+](=O)[O-]
active: [10] 16.4 µM | [12] 39 µM
not listed: [2] | [3] | [17] | [18]
inactive: all other assays above

CCC(CC)Nc1c([N+](=O)[O-])cc(C)c(C)c1[N+](=O)[O-]
active: [4] 31.2 µM | [6] 36.6 µM | [7] 22.4 µM | [8] 23.8 µM | [10] 16.7 µM | [11] 20 µM | [12] 13.7 µM | [13] 28.5 µM | [14] 35.6 µM | [15] 20 µM | [16] 15.5 µM
inactive: [17] | [1] | [2] | [5] | [9] | [19]
